Assay results taken from PubChem BioAssay.

Assay: S6 kinase pathway phospho-S6 level changes – cell-based, A549, cytoblot, luminescence, serum-stimulated, primary screen (AID 1158);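 note: serum-stimulated A549 lung adenocarcinoma cells; signal is phosphorylated S6 detected by cytoblot immunostaining with HRP secondary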
Conditions: 5 h, higher = more signal

Q: Which z-score does the source give for C[N+](C)(C)CCCC[C@@H]1NC(=O)[C@@H]2C[C@H](C(=O)O)[C@H](c3cccc(OCCO)c3)N2C1=O here?
A: 1.44

Q: With COCCOC(=O)N1C(=O)[C@@]2(c3cc(C#CCC(C(=O)OC)C(=O)OC)ccc31)[C@H](c1ccc(OCCO)cc1)N1[C@H](c3ccccc3)[C@H](c3ccccc3)OC(=O)[C@H]1[C@@H]2C(N)=O as the molecule, how does the z-score read?
A: 0.702

Q: With Cc1cc(C)c(C(O)C2C=CC3C(=O)N(c4ccccc4)C(=O)C3N2Nc2ccc([N+](=O)[O-])cc2)c(C)c1 (stereo not given) as the molecule, how does the z-score read?
A: -0.62

Q: With O=C(CS)NCCCCCNC(=O)[C@@H]1C[C@@H]2C(=O)N3CCC[C@H]3C(=O)N2[C@@H]1c1ccc(O)cc1 as the molecule, how does the z-score read?
A: -0.244

Q: Which z-score does the source give for C[C@@H]1ON(c2ccccc2)[C@H](c2ccccc2)[C@H]1C(=O)N1C(=O)OC[C@H]1Cc1ccccc1 here?
A: 0.389

Q: For [N-]=[N+]=Nc1ccccc1[C@@H]1OC(c2ccc(OCCCO)cc2)=N[C@]1(CCS(=O)(=O)c1ccccc1)C(=O)NCc1ccccc1, which z-score is on record?
A: -0.309

Q: For COc1ccc([Si](C)(C)[C@@H]2[C@@H](CC(=O)N(CCO)Cc3ccccc3)O[C@]3(C(=O)N(Cc4ccc(N5CCOC5=O)cc4)c4ccccc43)[C@H]2C)cc1, which z-score is on record?
A: -0.16

Q: Which z-score does the source give for COc1ccccc1CN1C(=O)c2ccccc2[C@@H](C(=O)NCC(C)C)[C@@H]1c1ccc(CO)cc1 here?
A: -0.195

Q: With COC(=O)[C@@]1(Cc2ccc(F)cc2)[C@@H]2[C@@H](CC(=O)[C@H]2CC(=O)C(=O)N2CCCC2)CN1C(=O)c1ccccc1 as the molecule, how does the z-score read?
A: -0.502

Q: For CC1CC/C=C\[C@H]2OC34C=CCN(c5ccc(Cl)cc5)C(=O)[C@H]3N(C(CO)C(C)C)C(=O)[C@]4(C)C2C(=O)O1 (stereo not given in full), which z-score is on record?
A: -0.631

Q: For C=CCC(OC(C)=O)[C@@H]1[C@@H](N(Cc2cccc3ccccc23)C(=O)Cc2ccc(F)cc2)c2cc(OCCCO)ccc2N1C(=O)Cc1ccc(OC)cc1 (stereo not given in full), which z-score is on record?
A: 1.36

Q: With COC(=O)[C@]1(Cc2ccccc2CN=[N+]=[N-])N=C(c2ccc(OCCCO)cc2)O[C@@H]1c1ccccc1 as the molecule, how does the z-score read?
A: 0.008

Q: For CCCc1cc2c(n1Cc1ccc(OC)cc1)C(C)C1CN(C(=O)c3ccccc3)C(C)(C(=O)OC)C21 (stereo not given), which z-score is on record?
A: -0.57

Q: For CN(C)C(=O)[C@@]1(CCC(=O)OC(C)(C)C)N=C(c2ccc(OCCCO)cc2)O[C@H]1c1ccccc1N=[N+]=[N-], which z-score is on record?
A: -0.192

Q: With CCN(CC)c1ccc(N2CC=CC34O[C@@H]5/C=C\CCCOC(=O)C5[C@H]3C(=O)N(CCCCCO)[C@@H]4C2=O)cc1 (stereo not given in full) as the molecule, how does the z-score read?
A: -0.486

Q: Which z-score does the source give for COC(=O)[C@@]1(Cc2ccc(F)cc2)[C@H]2c3cc(C(=O)N(C)C)n(CCSCCO)c3C[C@H]2CN1C(=O)c1ccccc1 here?
A: -0.426

Q: For C=CCNC(=O)[C@@H]1[C@H]2C(=O)O[C@H](c3ccccc3)[C@H](c3ccccc3)N2[C@H](c2ccc(O)cc2)[C@@]12C(=O)Nc1ccc(C#CCCO)cc12, which z-score is on record?
A: 0.727

Q: For COC(=O)C(CC#Cc1ccc2c(c1)[C@]1(C(=O)N2)[C@H](c2ccccc2OCCO)N2[C@H](c3ccccc3)[C@H](c3ccccc3)OC(=O)[C@H]2[C@@H]1C(=O)Nc1nc2ccccc2s1)C(=O)OC, which z-score is on record?
A: 0.334

Q: For COC(=O)[C@@]1(Cc2ccc(OC)cc2)[C@H]2c3cc(C(=O)N4CCCC4)n(CCc4ccc(O)c(OC)c4)c3C[C@H]2CN1C(=O)c1ccccc1, which z-score is on record?
A: 0.389

Q: Which z-score does the source give for CCOC(=O)C[C@H]1[C@H](OC(=O)c2ccccc2-c2ccccc2)[C@@H](NC(=O)c2ccccc2)c2cc(OCCCO)ccc2N1C(=O)Cc1ccc(OC)cc1 here?
A: 0.0269

Q: Which z-score does the source give for C=C(/C(=C/C[C@@H](OC(=O)c1ccncc1)c1ccccc1OCCO)c1cnc2ccccc2c1)C(C)C here?
A: -0.174

Q: With COCCOC(=O)N1C(=O)[C@@]2(c3cc(C#CCC(C(=O)OC)C(=O)OC)ccc31)[C@H](C(=O)N1CCCCCCC1)[C@H]1C(=O)O[C@H](c3ccccc3)[C@H](c3ccccc3)N1[C@@H]2c1ccc(O)cc1 as the molecule, how does the z-score read?
A: -0.0955

Q: Which z-score does the source give for NC(=O)NCC#Cc1ccc2c(c1)[C@]1(C(=O)N2)[C@H](c2ccc(OCCO)cc2)N2[C@H](c3ccccc3)[C@H](c3ccccc3)OC(=O)[C@H]2[C@@H]1C(=O)N1CCCCCCC1 here?
A: -0.0231

Q: With C=C(CCCC)/C(=C/C[C@H](OC(=O)c1ccncc1)c1ccc(CO)o1)c1cc(C(=O)OC)ccc1OC as the molecule, how does the z-score read?
A: -0.247

Q: Which z-score does the source give for O=C1N(CCS(=O)(=O)c2ccccc2)Cc2ccccc2C[C@@]12COC(c1ccc(OCCCO)cc1)=N2 here?
A: -0.0579

Q: Which z-score does the source give for C[N+](C)(C)CCCCNC(=O)[C@H]1C[C@H]2C(=O)NCC(=O)N2[C@H]1c1ccc(O)cc1 here?
A: -0.0248

Q: Which z-score does the source give for CC(C)N1C(=O)c2ccccc2[C@](C)(C(=O)O)[C@@H]1c1ccc(CO)cc1 here?
A: 0.256

Q: For C[N+](C)(C)CCCCCCNC(=O)[C@@H]1C[C@@H]2C(=O)NCC(=O)N2[C@@H]1c1ccc(O)cc1, which z-score is on record?
A: -0.727

Q: Which z-score does the source give for COCCCNC(=O)[C@@]1(Cc2ccccc2CN=[N+]=[N-])N=C(c2ccc(OCCCO)cc2)O[C@H]1c1ccccc1N=[N+]=[N-] here?
A: -0.0478

Q: Which z-score does the source give for COC(=O)[C@@]1(Cc2ccc(OC)cc2)[C@H]2c3cc(C(=O)N(C)C)n(CCF)c3C[C@H]2CN1C(=O)c1ccccc1 here?
A: -0.132

Q: With C=CCNC(=O)[C@H]1[C@@H]2C(=O)O[C@@H](c3ccccc3)[C@@H](c3ccccc3)N2[C@@H](c2ccc(OCCO)cc2)[C@]12C(=O)N(C(=O)OCCOC)c1ccc(C#CC3=CCCCC3)cc12 as the molecule, how does the z-score read?
A: 0.632

Q: With O=C1C2C=CC(C(O)c3cccc4ccccc34)N(Nc3ccccc3)C2C(=O)N1c1ccccc1 (stereo not given) as the molecule, how does the z-score read?
A: -0.594

Q: With COc1ccc(C#Cc2ccc3c(c2)[C@]2(C(=O)N3)[C@H](C(=O)O)[C@H]3C(=O)O[C@H](c4ccccc4)[C@H](c4ccccc4)N3[C@@H]2c2ccc(OCCO)cc2)cc1 as the molecule, how does the z-score read?
A: -0.0207

Q: With C=CCOC(=O)[C@H]1[C@@H]2C(=O)O[C@@H](c3ccccc3)[C@@H](c3ccccc3)N2[C@@H](c2ccc(OCCOC(=O)[C@H]3C[C@H]4C(=O)N[C@@H](CCCCN(C)C)C(=O)N4[C@H]3c3ccc(O)cc3)cc2)[C@]12C(=O)Nc1ccccc12 as the molecule, how does the z-score read?
A: -0.259

Q: Which z-score does the source give for COC(=O)[C@@]1(Cc2ccccc2)[C@H]2c3cc(C(=O)N(C)C)n(Cc4ccccn4)c3C[C@H]2CN1C(=O)c1ccccc1 here?
A: -0.733
